Compounds without any hit were thinned out: in the full panel of roughly 83,000, 20% have a hit.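 Assay: single dose, 48 h. Readout: percent growth (0 = no net growth; negative = cell death). Active: <10.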 Values without a mark were called inactive. Activity calls are given as the source filed them.
system: HL-60(TB) leukemia; assay: NCI-60 one-dose screen, 48 h (100 = growth as untreated, 0 = no growth, -100 = all killed); conditions: 10 µM unless noted

**Q.** With `O=C1OC(Oc2ccccc2)(c2ccccc2)c2ccccc21` (stereo not given) as the compound, how does the growth read?
**A.** Its growth is 83.8%.

**Q.** How did the growth turn out when `CCCCCCCCCCCCCC[N+](C)(C)CCCCCCCCCCCCCC` was run?
**A.** The growth was 46.6%.

**Q.** Which growth does the source give for `COc1cc2nc3cc([N+](=O)[O-])ccc3c(NCCCNCCO)c2cc1OC` here?
**A.** Its growth is -25.3% (active).

**Q.** For `Oc1[nH]c2ccccc2c1/C=c1/cc2c(c(-c3ccc(F)cc3)n1)=Nc1ccccc1-2`, which growth is on record?
**A.** Its growth is -39.1% (active).

**Q.** Which growth does the source give for `CN(C)c1ccc(/C=c2\s/c(=C\C(=O)C(C)(C)C)[nH]c2=O)cc1` here?
**A.** Its growth is 119%.

**Q.** With `COc1ccc2c3c(c4ccccc4cc13)C(=O)N(CCN(C)CCN)C2=O` as the compound, how does the growth read?
**A.** The growth was -58.1% (active).

**Q.** With `CC(C)=CC/C=C(/C)[C@H]1CC[C@]2(C)[C@@H]1CC[C@@H]1[C@@]3(C)CCC(=O)NC(C)(C)[C@@H]3CC[C@]12C` as the compound, how does the growth read?
**A.** The growth was -22.1% [100 µM] (active).

**Q.** `Cc1cc(C)c2nc(Nc3nc(C)c(C)c(=O)[nH]3)nc(C)c2c1` was tested. Which growth did it give?
**A.** Its growth is -10.2% (active).

**Q.** Which growth does the source give for `CCOC(=O)c1c2c(n3cccc(Cl)c13)C(=O)c1ncccc1C2=O` here?
**A.** The growth was 34%.

**Q.** `NS(=O)(=O)c1ccc(-n2ncc3c(=O)[nH]c(CN4CCN(c5cc6c(cc5F)c(=O)c(C(=O)O)cn6C5CC5)CC4)nc32)cc1` was tested. Which growth did it give?
**A.** The growth was 98%.

**Q.** `Cc1ccc(C(=O)c2ccc(CC(=O)N/N=C/c3ccc(O)cc3O)n2C)cc1` was tested. Which growth did it give?
**A.** The growth was 4.48% (active).

**Q.** Which growth does the source give for `CCN(CC)CCC(=O)c1ccc(OC)c2ccccc12` here?
**A.** Its growth is 44.2%.

**Q.** `Cc1cccc(NC(=O)CSc2nc3ccc([N+](=O)[O-])cc3[nH]2)c1` was tested. Which growth did it give?
**A.** The growth was 86.1%.

**Q.** Which growth does the source give for `COc1ccc(-c2cc(Nc3ccnc(N4CCOCC4)n3)on2)cc1` here?
**A.** The growth was -29.9% (active).

**Q.** With `Cc1cn(-c2cc(NC(=O)c3ccc(C)c(Nc4nccc(-c5cccnc5)n4)c3)cc(C(F)(F)F)c2)cn1` as the compound, how does the growth read?
**A.** The growth was 53.3%.

**Q.** `COc1ccc(/C=C/C(=O)/C=C/c2cc3ccc(Cl)cc3[nH]c2=O)cc1` was tested. Which growth did it give?
**A.** Its growth is 71%.

**Q.** For `COC(CCP(=O)(c1ccccc1)c1ccccc1)(C(=O)c1ccccc1)c1ccccc1` (stereo not given), which growth is on record?
**A.** Its growth is 7.75% (active).

**Q.** For `C=C1CC[C@@H]2C(C)(C)[C@@H](O)CC[C@@]2(C)[C@@H]1COc1ccc2ccc(=O)oc2c1`, which growth is on record?
**A.** The growth was 69.1%.

**Q.** How did the growth turn out when `CC1=C(C/C=C(\C)CCC[C@H](C)CCC[C@H](C)CCCC(C)C)C(=O)c2ccccc2C1=O` was run?
**A.** The growth was 105%.

**Q.** Which growth does the source give for `CC(C)c1c(C(=O)c2ccccc2)c(-c2ccccc2)c(-c2ccc(F)cc2)n1CC[C@@H](O)C[C@@H](O)CC(=O)O` here?
**A.** The growth was 74%.

**Q.** With `O=C(O)CCCl` as the compound, how does the growth read?
**A.** Its growth is 107%.

**Q.** `Nc1nc(-c2ccnc(Cl)c2)nn1-c1nc2ccccc2s1` was tested. Which growth did it give?
**A.** Its growth is 107%.

**Q.** How did the growth turn out when `COc1cc(CNS(=O)(=O)c2ccc(C)cc2)ccc1OCc1cn(-c2ccc(Br)cc2)nn1` was run?
**A.** The growth was 106%.

**Q.** How did the growth turn out when `CCCCCCCC(=O)SCC/C=C/[C@@H]1CC(=O)NCc2cccc(n2)C2=N[C@@](C)(CS2)C(=O)N[C@@H](C(C)C)C(=O)N1` was run?
**A.** The growth was 24.7%.

**Q.** With `Nc1nc(C(=O)N/N=C/c2ccc(N3CCOCC3)cc2)nn1-c1ccc(S(N)(=O)=O)cc1` as the compound, how does the growth read?
**A.** The growth was 101%.

**Q.** For `CCCCc1ccc2nc(NC(=O)OC)[nH]c2c1`, which growth is on record?
**A.** Its growth is -65.6% (active).

**Q.** `CSc1nc(-c2ccc(O)cc2O)c2c(=O)[nH]c(Nc3ccc(S(=O)(=O)Nc4nc(C)cc(C)n4)cc3)nc2n1` was tested. Which growth did it give?
**A.** The growth was 114%.

**Q.** How did the growth turn out when `CC(C)(C)NC(=O)C(OC(=O)c1cccc(Cl)c1)c1ccc(Cl)cc1` (stereo not given) was run?
**A.** The growth was 103%.

**Q.** For `C=C1C(=O)O[C@H]2[C@H]1CC/C(COC(=O)c1cc3ccccc3o1)=C\CC[C@@]1(C)O[C@@H]21`, which growth is on record?
**A.** The growth was -2.94% (active).

**Q.** With `CC(=O)Nc1ccc(S(=O)(=O)N/N=C\c2ccc(Cl)c(Cl)c2)cc1` as the compound, how does the growth read?
**A.** The growth was 1.93% (active).

**Q.** Which growth does the source give for `COc1cc(C(=O)/C=C/c2c(-c3ccc(F)cc3)nc3sc(C)cn23)cc(OC)c1OC` here?
**A.** The growth was -34% (active).

**Q.** Which growth does the source give for `CCOCCOCCOCCOCCOCCOCCOCCOCCOCCO` (tested in a mixture with another compound) here?
**A.** The growth was -54.9% (active).

**Q.** How did the growth turn out when `O=C(N/N=C\c1c(O)ccc2ccccc12)C1CC1` was run?
**A.** Its growth is 1.22% (active).

**Q.** Which growth does the source give for `COc1cccc2cc(N(C)c3nc(C)nc4c3CCC4)ccc12` here?
**A.** Its growth is -8.85% (active).

**Q.** With `CCN1C(=O)N(CC)C2C1NN=c1s/c(=C\c3ccccc3)c(=O)n12` (stereo not given) as the compound, how does the growth read?
**A.** Its growth is -45.3% (active).

**Q.** With `C=C1C(=O)O[C@H]2[C@H]1CC/C(COC(=O)/C=C\C(=O)NCc1ccc(Cn3c(=O)sn(CCCCC)c3=O)cc1)=C\CC[C@@]1(C)O[C@@H]21` as the compound, how does the growth read?
**A.** The growth was -17.6% (active).

**Q.** How did the growth turn out when `CCCCCCCCCCCC[S+](C)CC(=O)[O-]` (stereo not given) was run?
**A.** Its growth is 20.3%.

**Q.** With `COC(=O)c1ccc2c(c1)Oc1ccc(Cl)cc1-c1cc(C)nn1-2` as the compound, how does the growth read?
**A.** The growth was 103%.

**Q.** How did the growth turn out when `Cc1ncc(-c2ccnc(Nc3ccc(S(C)(=O)=O)cc3)n2)n1C(C)C` was run?
**A.** Its growth is -43.2% (active).

**Q.** Which growth does the source give for `C=CCN1C=CC(=O)[C@H](O[Si](C)(C)C(C)(C)C)[C@@H]1/C=C/c1ccccc1` here?
**A.** Its growth is -33.3% [100 µM] (active).

Reference: PubChem BioAssay (NCI)
